Values joined by “and” are separate entries in the source; they are usually repeats but may differ in a detail not shown here. Equal entries are not always repeated. About 2,000 (36%) of roughly 5,500 compounds were called active. Inconclusive results (about 18%) are left out. Rule as the data show it: active = normalized growth mostly below about 0.91 (no sharp cut-off); inconclusive = no clear call, values can overlap the other calls; inactive = mostly above about 0.92. The list shows a part of the results.
Assay: chemical genetic growth profiling, strain panel (AID 1159580);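 also: tested at 20 µM; growth read once vehicle control cultures reached saturation at 30 °C; 1 = growth at the plate median or of vehicle wells; lower values mean less growth of the strain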
Conditions: S. cerevisiae deletion strains, growth OD

Measured: normalized growth

O=C(O)c1cc2cc(Cl)ccc2[nH]1
inactive: locus YAL013W, strain DEP1, active compounds read low 1.01 | locus YAL021C, strain ccr4, active compounds read low 0.995 | locus YAL026C, strain drs2, active compounds read low 0.988 | locus YAL030W, strain snc1, active compounds read low 0.989 | locus YBL061C, strain skt5, active compounds read low 0.991 | locus YBR009C, strain hhf1, active compounds read low 0.978 | locus YBR021W, strain FUR4, active compounds read low 0.998 | locus YBR023C, strain chs3, active compounds read low 0.986 | locus YBR171W, strain sec66, active compounds read low 0.986 | locus YBR229C, strain ROT2, active compounds read low 1.01 | locus YBR231C, strain swc5, active compounds read low 0.987 | locus YBR279W, strain paf1, active compounds read low 0.995 | locus YCL011C, strain gbp2, active compounds read low 0.985 | locus YCL016C, strain dcc1, active compounds read low 0.988 | locus YCL029C, strain bik1, active compounds read low 0.983 | locus YCL061C, strain MRC1, active compounds read low 0.984 | locus YCL069W, strain vba3, active compounds read low 0.993 | locus YCR088W, strain abp1, active compounds read low 0.975 | locus YDL005C, strain med2, active compounds read low 0.987 | locus YDL035C, strain GPR1, active compounds read low 1.02 | locus YDL040C, strain nat1, active compounds read low 0.989 | locus YDL074C, strain BRE1, active compounds read low 1.05 | locus YDL101C, strain DUN1, active compounds read low 1.03 | locus YDL134C, strain PPH21, active compounds read low 1.01 | locus YDL185W, strain tfp1, active compounds read low 0.973 | locus YDL192W, strain arf1, active compounds read low 0.989 | locus YDR001C, strain nth1, active compounds read low 0.981 | locus YDR069C, strain doa4, active compounds read low 0.983 | locus YDR101C, strain arx1, active compounds read low 0.971 | locus YDR137W, strain rgp1, active compounds read low 0.999 | locus YDR150W, strain NUM1, active compounds read low 1.01 | locus YDR159W, strain sac3, active compounds read low 0.977 | locus YDR162C, strain NBP2, active compounds read low 1.05 | locus YDR195W, strain ref2 0.998 | locus YDR297W, strain sur2, active compounds read low 0.997 | locus YDR318W, strain mcm21, active compounds read low 0.984 | locus YDR334W, strain swr1, active compounds read low 0.986 | locus YDR335W, strain msn5, active compounds read low 0.988 | locus YDR388W, active compounds read low 0.98 | locus YDR392W, strain spt3, active compounds read low 0.953 | locus YDR502C, strain sam2, active compounds read low 0.998 | locus YEL003W, strain gim4, active compounds read low 1 | locus YEL037C, strain rad23, active compounds read low 0.98 | locus YEL061C, strain CIN8 (second series), active compounds read low 0.981 | locus YEL061C, strain CIN8, active compounds read low 1 | locus YER015W, strain faa2, active compounds read low 0.993 | locus YER016W, strain bim1, active compounds read low 0.984 | locus YER110C, active compounds read low 0.982 | locus YER111C, strain swi4, active compounds read low 0.98 | locus YER155C, strain BEM2 (second series), active compounds read low 0.972 | locus YER155C, strain BEM2, active compounds read low 1.01 | locus YER167W, strain BCK2, active compounds read low 1.01 | locus YFR010W, strain ubp6, active compounds read low 0.986 | locus YGL078C, strain dbp3, active compounds read low 0.979 | locus YGL086W, strain mad1, active compounds read low 0.977 | locus YGL167C, strain pmr1, active compounds read low 0.988 | locus YGL173C, strain kem1, active compounds read low 0.984 | locus YGL227W, strain vid30, active compounds read low 0.973 | locus YGL240W, strain doc1, active compounds read low 0.984 | locus YGL248W, strain PDE1, active compounds read low 1.01 | locus YGL253W, strain hxk2, active compounds read low 0.994 | locus YGR078C, strain PAC10, active compounds read low 1.03 | locus YGR135W, strain pre9, active compounds read low 0.994 | locus YGR229C, strain SMI1, active compounds read low 1.02 | locus YGR252W, strain gcn5, active compounds read low 0.928 | locus YHR013C, strain ard1, active compounds read low 0.973 | locus YHR027C, strain rpn1, active compounds read low 0.988 | locus YHR030C, strain SLT2, active compounds read low 0.997 and 0.95 | locus YHR079C, strain IRE1 (second series), active compounds read low 0.984 | locus YHR079C, strain IRE1, active compounds read low 0.932 | locus YHR094C, strain hxt1, active compounds read low 0.984 | locus YHR129C, strain ARP1, active compounds read low 1.01 | locus YHR142W, strain chs7, active compounds read low 0.984 | locus YHR200W, strain rpn10, active compounds read low 0.99 | locus YIL066C, strain RNR3, active compounds read low 1.01 | locus YIL073C, strain SPO22, active compounds read low 1.02 | locus YIL125W, strain kgd1, active compounds read low 0.979 | locus YIR030C, strain dcg1, active compounds read low 0.991 | locus YJL092W, strain hpr5, active compounds read low 0.98 | locus YJL095W, strain BCK1 (second series), active compounds read low 0.983 | locus YJL095W, strain BCK1, active compounds read low 1.03 and 0.942 | locus YJL115W, strain asf1, active compounds read low 0.992 | locus YJL129C, strain trk1, active compounds read low 0.99 | locus YJL134W, strain LCB3, active compounds read low 1.01 | locus YJL154C, strain vps35, active compounds read low 0.985 | locus YJL164C, strain tpk1, active compounds read low 0.99 | locus YJL166W, strain qcr8, active compounds read low 0.995 | locus YJL168C, strain set2, active compounds read low 0.986 | locus YJL187C, strain SWE1 (second series), active compounds read low 1.02 | locus YJL187C, strain SWE1, active compounds read low 0.992 | locus YJR043C, strain POL32, active compounds read low 0.984 | locus YJR066W, strain TOR1, active compounds read low 0.903
